Calls of active or inactive are those of the source. The calls were made as follows: active = hit-call score of the fitted dose curve at least 0.9, where 1 is the maximum; inactive = score below 0.9.
test: APR_HepG2_MitoMembPot_24hr: Apredica 24-hour HepG2 Assay for Mitochondrial Membrane Potential (AID 2282911); conditions: imaging, actives raise or lower the signal
How it was run: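 HepG2 human liver cells were exposed 24 hr to compounds at 0.39–200 uM (final DMSO 0.5% v/v) in duplicate. MitoTracker Red CMXRos (250 nM, 30 min) was loaded before formaldehyde fixation; fluorescence was imaged by ArrayScan HCS and fitted bidirectionally versus DMSO.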

outcome, inactive:
CC(C)(C)c1csc(-c2cc3cc(OCc4ccccc4CC(=O)O)ccc3o2)n1
Cc1oc2c(NC(=O)c3c(Cl)cccc3Cl)cccc2c1C(C)(C)O
O=C(O)Cc1cc(I)c(Oc2ccc(O)c(I)c2)c(I)c1
NC(=O)c1nc(-c2cccc(-c3cc(F)ccc3OCC(F)(F)C(F)(F)F)c2)n[nH]1
Cc1occc1C(=O)Nc1ccc(C(=O)N2CCC(F)(F)/C(=C\C(=O)N3CCC(N4CCCCC4)CC3)c3ccccc32)cc1
c1ccc2ccccc2c1
CCCCCCCCCCCCO
C[C@]12CC[C@@H]3c4ccc(O)cc4CC[C@H]3[C@@H]1CCC2=O
Cc1cn([C@H]2C[C@H](N=[N+]=[N-])[C@@H](CO)O2)c(=O)[nH]c1=O
Cc1cccc2ccccc12
CC1=CC(=O)/C(=C(/C)O)C(=O)O1
CCCOC(=O)c1cc(O)c(O)c(O)c1
Cc1ccc2oc(CN(Cc3ccccc3)C(=O)Nc3c(F)cc(F)cc3F)c(-c3ccc(Cl)cc3)c2c1
O=CCCCC=O

AC50, active:
CN(C[C@@H](CC[N+]12CCC(C3CCCCC3)(CC1)CC2)c1ccc(Cl)c(Cl)c1)C(=O)c1cc(C(F)(F)F)cc(C(F)(F)F)c1 1.27 µM
CCCCCCCCOC(=O)c1cc(O)c(O)c(O)c1 13.5 µM
CN(C)c1ccc(C(=C2C=CC(=[N+](C)C)C=C2)c2ccc(N(C)C)cc2)cc1 27.3 µM

test: APR_HepG2_MitoMass_24hr: Apredica 24-hour HepG2 Assay for Mitochondrial Mass (AID 2282912); conditions: high-content imaging, actives raise or lower the signal
How it was run: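 Readout: fluorescence of MitoTracker Red CMXRos (250 nM, added 30 min pre-fixation) in fixed HepG2 cells imaged by HCS. Exposure lasted 24 hr at 0.39–200 uM; increases and decreases were both fitted relative to DMSO.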

outcome, inactive:
CCCCOC(=O)c1ccc(O)cc1
CCCCCCCC[Si](OCC)(OCC)OCC
Clc1cc(Cl)c2c(c1)N=C1CCCCCN1C2
COCC(C)OCC(C)OCC(C)O (stereo not given)
CCCCOC(=O)CC(CC(=O)OCCCC)(OC(C)=O)C(=O)OCCCC
OC12N=C(c3ccccc3)SC1Cc1cc(Cl)ccc12 (stereo not given)
O=C(O)c1ccccc1C(=O)OCc1ccccc1
CN1C(=O)CC[C@H]1c1cccnc1
Cc1cc2c(cc1C(F)(F)F)N(C(=O)Nc1ccc(Oc3cccnc3C)nc1)CC2
Oc1ccccc1
Clc1ccccc1C(c1ccccc1)(c1ccccc1)n1ccnc1
CCN(Cc1cccnc1)C(=O)c1cccc(Cl)c1[C@]1(C)C(=O)N(Cc2ccc(OC)cc2OC)c2ccc(Cl)cc21
O=C(O)c1ccccc1-n1cc(C(=O)O)c(=O)c2cc(Nc3c(F)cc(F)cc3Cl)c(Cl)cc21
CCCC(=O)OCCC(C)C
CC[C@@H]1C[C@H](N(Cc2cc(C(F)(F)F)cc(C(F)(F)F)c2)C(C)=O)c2cc(C(F)(F)F)ccc2N1C(=O)OC(C)C
C[C@]12CC[C@@H]3c4ccc(O)cc4CC[C@H]3[C@@H]1CC[C@H]2O
CC(C)(C)c1csc(-c2cc3cc(OCc4ccccc4CC(=O)O)ccc3o2)n1
Cc1oc2c(NC(=O)c3c(Cl)cccc3Cl)cccc2c1C(C)(C)O
O=C(O)Cc1cc(I)c(Oc2ccc(O)c(I)c2)c(I)c1
Cc1occc1C(=O)Nc1ccc(C(=O)N2CCC(F)(F)/C(=C\C(=O)N3CCC(N4CCCCC4)CC3)c3ccccc32)cc1
NCc1cccc(C2CCN(C(=O)c3ccc(C#Cc4ccccc4F)o3)CC2)c1
c1ccc2ccccc2c1
CCCCCCCCCCCCO
C[C@]12CC[C@@H]3c4ccc(O)cc4CC[C@H]3[C@@H]1CCC2=O
Cc1cn([C@H]2C[C@H](N=[N+]=[N-])[C@@H](CO)O2)c(=O)[nH]c1=O
Cc1cccc2ccccc12
CC1=CC(=O)/C(=C(/C)O)C(=O)O1

AC50, active:
CCCCCCCCCCCC[N+](C)(C)C 180 µM
CCN(CC)C(=O)c1cc(S(=O)(=O)Cc2ccccc2)c(N2CCC(c3ccccc3)CC2)cc1N(CC)CCN(C)C 23.1 µM
O=c1[nH]sc2ccccc12 15.7 µM
CC/C(=C(/CC)c1ccc(O)cc1)c1ccc(O)cc1 46 µM
NC(=O)c1nc(-c2cccc(-c3cc(F)ccc3OCC(F)(F)C(F)(F)F)c2)n[nH]1 160 µM
CN(C[C@@H](CC[N+]12CCC(C3CCCCC3)(CC1)CC2)c1ccc(Cl)c(Cl)c1)C(=O)c1cc(C(F)(F)F)cc(C(F)(F)F)c1 100 µM

— PubChem BioAssay (EPA / NIEHS)
